Unmarked numbers belong to inactive results. Records with an inconclusive call do not appear. Calls of active or inactive are those of the source. Unless noted, calls come from the whole dose curve.

Assay [1] is described as follows: Nuclear factor erythroid 2-related factor 2/antioxidant responsive element (Nrf2/ARE) small molecule agonists: qHTS cell viability counter screen in human keratinocytes (AID 1919968; active = well fitted curve in the direction sought with a large enough effect in the repeat runs; an effect the other way counts as inactive or inconclusive; note: nearly all actives have a fitted effect of over 55% in size; note: potency is the fitted concentration of half-maximal effect). In outline:
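Measured as CellTiter-Fluor fluorescence, this readout tracks cytotoxicity in the same wells as the ARE-luciferase screen. HaCaT reporter cells (1,500/well) received compounds after a 5 h pre-incubation and were exposed for 23 h.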
For orientation: In qHTS, concentration-response curves come from the screen itself.

A short description of assay [2]: Nuclear factor erythroid 2-related factor 2/antioxidant responsive element (Nrf2/ARE) small molecule agonists: luciferase reporter gene qHTS assay in human keratinocytes (AID 1919969). Note: nearly all actives have a fitted effect of over 35% in size. Note: potency is the fitted concentration of half-maximal effect.
Assay [3] concerns the target Gonadotropin-releasing hormone receptor (Homo sapiens) (UniProt P30968). Put plainly: Human gonadotropin-releasing hormone receptor (GnRHR) small molecule agonists, calcium flux assay in GnRHR-HEK293 cells (AID 1920063). Note: nearly all actives have a fitted effect of over 35% in size. In outline:
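Fluorescence kinetics (480 nm excitation, 540 nm emission; 3 min, 1 s steps) report calcium mobilisation in human GnRHR-HEK293 cells in agonist mode. Dye incubation: 1 h, 37 C.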
(Calcium assays in cells follow changes in intracellular calcium, usually with a dye or a luminescent sensor.)

The target of assay [4] is KiSS-1 receptor (Homo sapiens) (UniProt Q969F8). Nature of the assay: Human kisspeptin (KISS1R) small molecule agonists, calcium flux assay in KISS1R-HEK293 cells (AID 1920064; active = well fitted curve in the direction sought with a large enough effect in the repeat runs; an effect the other way counts as inactive or inconclusive). In outline:
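Measures KISS1R agonism through calcium-sensitive dye fluorescence in stably transfected HEK293 cells, read for 3 min after pin-tool compound delivery; 15-point titrations in triplicate.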

Assay [5] can be described thus: G protein-coupled receptor (GPCR) small molecule agonists, calcium flux assay: HEK293 wild type cell line counter screen (AID 1920065). The method, boiled down: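 Readout: fluorescence at 480 nm excitation/540 nm emission, sampled at 1 s intervals for 3 min. Cells had been cultured 18 h, then dye-loaded 1 h at 37 C before compound or ATP addition.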
Assay [6] in a line: p53 small molecule agonists, cell-based qHTS assay with human liver microsomes (AID 1963577).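 Note: p53 response element beta-lactamase reporter cells with liver microsomes plus NADPH.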 In outline: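 Metabolically competent format: test substances, human liver microsomes and NADPH (both 0.5 mg/mL final) incubated with p53RE-bla cells 16 h at 37 C. Beta-lactamase reporter signal then quantified by fluorescence.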
Assay [7] can be described thus: p53 small molecule agonists, cell-based qHTS assay with rat liver microsomes (AID 1963578). The method, boiled down:
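Each plate received p53RE-bla cells, then compound, then rat liver microsomes and NADPH (both 0.5 mg/mL final). Plates were held 16 h at 37 C, and beta-lactamase activity was detected with LiveBLAzer over 2 h.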

Assay [8] can be described thus: p53 small molecule agonists, cell-based qHTS assay with rat liver microsomes: qHTS cell viability counter screen (AID 1963580). Note: nearly all actives have a fitted effect of over 45% in size. In outline:
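Intracellular ATP, by CellTiter-Glo luminescence, defines viability. HCT-116 p53RE-bla cells, 4,000 per well, were compound-treated in the presence of rat liver microsomes and NADPH for 16 h at 37 C.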

The nature of assay [9]: p53 small molecule agonists, cell-based qHTS assay (AID 1963582; active = well fitted activation curve with a large enough effect in the signal ratio in the repeat runs, not every such curve was filed as active; the % refers to the signal ratio). The method, boiled down: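 Compounds are pin-transferred in DMSO onto p53RE-bla cells and incubated 16 h at 37 C. The B/G FRET beta-lactamase substrate is then applied for 2 h at RT and fluorescence recorded.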
The target of assay [10] is 5-hydroxytryptamine receptor 2A (Homo sapiens) (UniProt P28223). Nature of the assay: 5-hydroxytryptamine receptor 2A (HTR2A) small molecule antagonists, cell-based qHTS assay (AID 1963586). Note: nearly all actives have a fitted effect of over 45% in size. The method, boiled down: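 Antagonist-mode intracellular calcium assay: DOI (4 nM) added after 5 min compound pre-incubation at room temperature to dye-loaded HTR2A-CHO cells. Fluorescence followed for 3 min, sampled every second.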
Sequence of 5-hydroxytryptamine receptor 2A (Homo sapiens) (P28223 whole entry, looked up): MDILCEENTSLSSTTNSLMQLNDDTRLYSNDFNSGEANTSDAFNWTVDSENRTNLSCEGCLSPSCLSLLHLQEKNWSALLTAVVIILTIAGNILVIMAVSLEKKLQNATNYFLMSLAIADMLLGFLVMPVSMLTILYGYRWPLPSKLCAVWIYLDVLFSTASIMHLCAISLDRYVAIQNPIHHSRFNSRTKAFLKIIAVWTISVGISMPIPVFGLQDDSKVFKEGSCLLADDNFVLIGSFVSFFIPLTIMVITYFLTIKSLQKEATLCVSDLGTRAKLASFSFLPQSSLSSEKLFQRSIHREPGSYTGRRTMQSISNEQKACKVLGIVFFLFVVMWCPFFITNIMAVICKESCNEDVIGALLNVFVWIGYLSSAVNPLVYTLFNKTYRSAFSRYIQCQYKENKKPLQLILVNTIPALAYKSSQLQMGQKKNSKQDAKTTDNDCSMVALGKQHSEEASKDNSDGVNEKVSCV

For assay [11] the target is unchanged. Put plainly: 5-hydroxytryptamine receptor 2A (HTR2A) small molecule agonists, cell-based qHTS assay (AID 1963587). Note: nearly all actives have a fitted effect of over 30% in size. In outline:
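Kinetic calcium-flux fluorescence (2 min, 1 sec intervals) after compound addition in agonist mode. HTR2A-CHO cells were cultured 18 h, then dye-loaded 1 h at 37 C.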

Assay [12] addresses Muscarinic acetylcholine receptor M1 (Homo sapiens) (UniProt P11229). Put plainly: Cholinergic receptor muscarinic 1 (CHRM1) small molecule antagonists, cell-based qHTS assay (AID 1963588). Note: nearly all actives have a fitted effect of over 40% in size. The method, boiled down: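 CHRM1-CHO calcium-flux assay, antagonist mode. Cells were seeded 18 h, dye-loaded 1 h at 37 C and given compound for 5 min at RT, then acetylcholine was added at 50nM. FDSS fluorescence was read 3 min; 15 concentrations, three runs.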

The target is the same in assay [13]. Nature of the assay: Cholinergic receptor muscarinic 1 (CHRM1) small molecule agonists, cell-based qHTS assay (AID 1963589). Note: nearly all actives have a fitted effect of over 35% in size. The method, boiled down: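 Each compound was tested at 15 concentrations across three independent runs on dye-loaded CHO cells stably expressing human CHRM1, reading intracellular calcium fluorescence kinetically at 1 sec intervals.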

A short description of assay [14]: cAMP Responsive Elements (CRE) small molecule agonists, cell-based qHTS assay (AID 1963590). In outline:
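Cell line: CRE-bla HEK 293T; medium DMEM/10% dialyzed FBS/0.1 mM NEAA/1 mM pyruvate/25 mM HEPES; 3 h compound exposure; beta-lactamase FRET readout after 2 h substrate loading at RT.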

A short description of assay [15]: cAMP Responsive Elements (CRE) small molecule antagonists, cell-based qHTS assay (AID 1963591; active = well fitted inhibition curve with a large enough effect in the signal ratio in the repeat runs, not every such curve was filed as active; the % refers to the signal ratio). The method, boiled down:
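Inhibition of NKH477-driven (0.25 uM final) CRE-beta-lactamase signal in HEK293T cells, 3 h compound exposure at 37 °C, detected by FRET substrate fluorescence.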

In assay [16] the target is Beta-2 adrenergic receptor (Homo sapiens) (UniProt P07550). Nature of the assay: Adrenergic beta2 receptor (ADRB2) small molecule antagonists, cell-based qHTS assay (AID 1963592). Note: series mostly up to about 92 µM; nearly all actives have a fitted effect of over 50% in size. The method, boiled down: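 Cells (CHO, stable ADRB2 overexpression) incubated 18-20hr at 37C; compounds added from DMSO; agonist mix (1nM isoproterenol, 100uM IBMX, 25uM Ro-20-1724) added; 0.5hr RT; d2-cAMP and anti-cAMP-cryptate added; 1hr RT; 665/615 nm read.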
Sequence of Beta-2 adrenergic receptor (Homo sapiens) (P07550 whole entry, looked up): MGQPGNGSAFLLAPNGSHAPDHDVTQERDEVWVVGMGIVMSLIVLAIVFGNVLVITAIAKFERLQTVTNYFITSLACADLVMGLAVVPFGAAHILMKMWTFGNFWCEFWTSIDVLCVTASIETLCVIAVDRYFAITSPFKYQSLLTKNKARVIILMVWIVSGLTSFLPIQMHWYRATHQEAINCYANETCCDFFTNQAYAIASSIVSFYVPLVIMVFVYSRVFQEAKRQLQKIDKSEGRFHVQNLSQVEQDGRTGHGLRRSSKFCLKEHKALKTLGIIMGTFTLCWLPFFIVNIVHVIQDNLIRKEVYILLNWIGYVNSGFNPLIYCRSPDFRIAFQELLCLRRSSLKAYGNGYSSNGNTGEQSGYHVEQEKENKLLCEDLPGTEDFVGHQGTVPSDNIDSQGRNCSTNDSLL

In assay [17] the target is D(2) dopamine receptor (Homo sapiens) (UniProt P14416). Put plainly: Dopamine D2 receptor (DRD2) small molecule antagonists, cell-based qHTS assay (AID 1963595; active = well fitted inhibition curve with a large enough effect in the signal ratio in the repeat runs, with a control signal flat; the % refers to the signal ratio). The method, boiled down: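 Antagonist mode in DRD2-HEK293 cells: after compound addition with 0.1 mM Ro20-1724, cells received quinpirole (12 nM) and NKH477 (200 nM) for 30 min at room temperature; HTRF cAMP read after 1 h detection.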
Sequence of D(2) dopamine receptor (Homo sapiens) (P14416 whole entry, looked up): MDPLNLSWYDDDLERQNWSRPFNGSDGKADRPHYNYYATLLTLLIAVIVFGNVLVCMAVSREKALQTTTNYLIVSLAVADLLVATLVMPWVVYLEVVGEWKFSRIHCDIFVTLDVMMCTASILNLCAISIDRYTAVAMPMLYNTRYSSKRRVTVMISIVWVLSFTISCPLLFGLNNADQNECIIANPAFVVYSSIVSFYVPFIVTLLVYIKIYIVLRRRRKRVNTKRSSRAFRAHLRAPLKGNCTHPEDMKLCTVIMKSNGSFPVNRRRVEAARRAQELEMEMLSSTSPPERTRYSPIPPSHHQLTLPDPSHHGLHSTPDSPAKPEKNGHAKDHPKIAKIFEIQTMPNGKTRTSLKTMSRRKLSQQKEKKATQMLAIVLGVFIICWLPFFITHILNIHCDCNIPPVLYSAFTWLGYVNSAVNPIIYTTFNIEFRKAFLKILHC

The nature of assay [18]: p53 small molecule agonists, cell-based qHTS assay: qHTS cell viability counter screen (AID 1963581). Note: nearly all actives have a fitted effect of over 45% in size. The method, boiled down:
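In the same plates used for the p53 bla reporter, HCT-116 cells given compounds for 16 h at 37 C received CellTiter-Glo; luminescence was recorded 30 min later at room temperature.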

The target of assay [19] is D(2) dopamine receptor (Homo sapiens) (UniProt P14416). Put plainly: Dopamine D2 receptor (DRD2) small molecule agonists, cell-based qHTS assay (AID 1963594). Note: nearly all actives have a fitted effect of over 35% in size. The method, boiled down: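 cAMP accumulation in DRD2-HEK293 cells measured by HTRF after 1 h detection; compounds added 10 min before NKH477 (200nM […]) forskolin-analogue stimulation, 30 min at room temperature, with Ro20-1724 present at 0.1 mM final.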

Assay [20] in a line: p53 small molecule agonists, cell-based qHTS assay with human liver microsomes: qHTS cell viability counter screen (AID 1963579). Note: nearly all actives have a fitted effect of over 45% in size. In outline: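 Tox21 library compounds, delivered from DMSO stocks, were tested on p53RE-bla cells together with 0.5 mg/mL human liver microsomes and 0.5 mg/mL NADPH (final) over 16 h at 37 C; CellTiter-Glo luminescence served as the cytotoxicity measure.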

Sequence of KiSS-1 receptor (Homo sapiens) (Q969F8 whole entry, looked up): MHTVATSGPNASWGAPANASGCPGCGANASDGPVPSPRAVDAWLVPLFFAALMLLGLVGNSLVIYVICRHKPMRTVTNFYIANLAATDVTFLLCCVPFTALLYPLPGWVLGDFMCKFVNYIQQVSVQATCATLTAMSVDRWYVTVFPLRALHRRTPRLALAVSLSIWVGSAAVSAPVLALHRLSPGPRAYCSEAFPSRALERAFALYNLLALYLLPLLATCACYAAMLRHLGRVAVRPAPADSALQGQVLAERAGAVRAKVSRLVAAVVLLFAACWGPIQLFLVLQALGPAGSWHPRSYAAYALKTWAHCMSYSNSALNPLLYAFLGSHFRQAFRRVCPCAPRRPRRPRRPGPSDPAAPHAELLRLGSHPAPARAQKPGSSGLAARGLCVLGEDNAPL
Sequence of Gonadotropin-releasing hormone receptor (Homo sapiens) (P30968 whole entry, looked up): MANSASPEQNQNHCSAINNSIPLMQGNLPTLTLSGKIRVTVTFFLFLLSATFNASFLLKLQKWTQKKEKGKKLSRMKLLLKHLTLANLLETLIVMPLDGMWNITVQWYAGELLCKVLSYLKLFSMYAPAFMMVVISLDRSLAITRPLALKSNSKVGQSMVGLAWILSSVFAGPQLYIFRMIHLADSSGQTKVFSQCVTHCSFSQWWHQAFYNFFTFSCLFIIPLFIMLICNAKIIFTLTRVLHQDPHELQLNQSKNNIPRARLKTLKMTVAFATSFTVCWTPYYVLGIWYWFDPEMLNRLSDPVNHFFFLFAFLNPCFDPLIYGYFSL
Sequence of Muscarinic acetylcholine receptor M1 (Homo sapiens) (P11229 whole entry, looked up): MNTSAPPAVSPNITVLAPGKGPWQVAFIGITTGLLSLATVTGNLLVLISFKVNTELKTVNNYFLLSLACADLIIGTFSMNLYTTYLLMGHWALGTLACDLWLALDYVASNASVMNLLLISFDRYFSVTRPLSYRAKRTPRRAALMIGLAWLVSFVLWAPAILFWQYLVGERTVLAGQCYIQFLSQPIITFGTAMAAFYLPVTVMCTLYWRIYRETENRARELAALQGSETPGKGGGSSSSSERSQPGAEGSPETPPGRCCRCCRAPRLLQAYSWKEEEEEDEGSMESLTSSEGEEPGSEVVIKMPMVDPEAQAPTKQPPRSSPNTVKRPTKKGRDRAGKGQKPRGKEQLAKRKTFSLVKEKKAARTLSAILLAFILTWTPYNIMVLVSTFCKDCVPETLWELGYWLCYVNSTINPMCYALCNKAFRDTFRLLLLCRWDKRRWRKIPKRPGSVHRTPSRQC

Consider `Cc1cnc(NS(=O)(=O)c2ccc(N)cc2)nc1`, for which the Potency result in [1], in assay [2], in assay [3], in assay [6], in assay [7] and in assay [8] was “inactive” in each case. The Potency result in [9], in [10], in assay [11], in assay [12], in [13] and in assay [14] was “inactive” each time. Further, the Potency result in assay [15], in assay [16] and in [17] was “inactive” throughout. For the same compound, the outcome in assay [4] and in assay [5] was inactive.
In the case of `CN(C)c1ccc(C(c2ccccc2)c2ccc(N(C)C)cc2)cc1`, the Potency entry in [1], in assay [2], in assay [3], in [6], in [7] and in [8] was “inactive” each time. The Potency result in assay [18], in assay [10], in assay [11], in [13], in [14] and in assay [15] was “inactive” throughout. For the same compound, in assay [19], the Potency entry was “inactive”. Further, the outcome in assay [4] and in assay [5] was inactive.
With `NC(CS)C(=O)O` (stereo not given), the Potency result in assay [1], in [2], in assay [3], in assay [6], in assay [20] and in [8] was “inactive” in each case. Further, the Potency entry in [18], in [9], in assay [10], in [11], in assay [12] and in assay [13] was “inactive” throughout. The Potency result in assay [15], in assay [16], in assay [19] and in [17] was “inactive” each time. For the same compound, the outcome in [4] and in assay [5] was inactive.
On to `COc1ccc(S(=O)(=O)N2c3ccc(Cl)cc3[C@@](O)(c3ccccc3Cl)[C@H]2C(=O)N2CCC[C@@H]2C(N)=O)cc1OC`, for which the Potency result in [1], in [2], in assay [3], in [6], in [7] and in assay [18] was “inactive” each time. Also, the Potency entry in [9], in assay [10], in [12], in [13], in [14] and in assay [15] was “inactive” each time. Also, the Potency entry in assay [16], in [19] and in assay [17] was “inactive” throughout. The result in assay [4] and in [5] was inactive.
`O=C(c1ccccc1)c1cccc(O)c1`: the Potency result in [1], in assay [2], in assay [3], in assay [6], in assay [20] and in assay [8] was “inactive” throughout. For the same compound, the Potency result in assay [18], in assay [9], in assay [10], in assay [11], in [12] and in [13] was “inactive” each time. The Potency result in assay [14], in [16], in [19] and in assay [17] was “inactive” in each case. In addition, the outcome in assay [4] and in [5] was inactive.
On to `O=C(O)CCC(=O)c1ccc(-c2ccccc2)cc1`, for which the Potency entry in assay [1], in assay [2], in [3], in assay [6], in assay [20] and in [8] was “inactive” in each case. Further, the Potency entry in [18], in assay [9], in assay [10], in assay [11], in assay [12] and in assay [13] was “inactive” throughout. The Potency entry in assay [16], in [19] and in [17] was “inactive” in each case. Moreover, the result in assay [4] and in assay [5] was inactive.
Take `CNc1ccc(O)cc1`: the Potency was 54.4 µM (active) in assay [1] and 24.3 µM (active) in assay [2]. In addition, the Potency entry in [3], in assay [6], in [7], in assay [8], in assay [11] and in assay [13] was “inactive” throughout. The result in [4] and in assay [5] was inactive.
Regarding `Cn1cnc2ncnc(N)c21`, the Potency result in assay [1], in [2], in [3], in [6], in assay [20] and in assay [8] was “inactive” throughout. Further, the Potency entry in assay [18], in assay [9], in assay [10], in assay [11], in assay [13] and in assay [14] was “inactive” throughout. Besides, the Potency entry in assay [15], in assay [16], in [19] and in assay [17] was “inactive” each time. In addition, the outcome in assay [4] and in [5] was inactive.
